In the library only some 19% were active in any assay of this set; here they are far more common.
DT40 TDP1 no CPT = qHTS for Inhibitors of human tyrosyl-DNA phosphodiesterase 1 (TDP1): qHTS in cells in absence of CPT; Potency, µM (doses to about 46.2 µM), inactives show at the top dose activity change, negative = growth inhibition, hits mostly inhibitors; 420,000 compounds, 15% hits; DT40 Tdp1-/- hTDP1 cells, no CPT, ATP luminescence, 48 h; also: potency is read from the fitted curve at half-maximal effect; % is scaled to controls: 0 for no effect and ±100 for the full control effect; nearly all actives have a fitted effect of over 55% in size
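Chicken DT40 Tdp1-/- cells complemented with human TDP1, screened without camptothecin (DMSO vehicle only), 400 cells/well. Compounds pin-transferred, cells incubated at 37 °C for at least 48 hr. Growth read as ATP-dependent luminescence (CellTiter-Glo, 30 min at RT).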
TDP1 block = TDP1 (human) enzyme inhibition; Q9NUW8; recombinant TDP1, AlphaScreen DNA substrate cleavage; Potency, µM (top dose mostly 130 µM), for the others: at the highest dose activity change, negative = inhibition, actives largely listed as inhibitors; 350,000 compounds, 0.28% hits; also: potency is read from the fitted curve at half-maximal effect; % is scaled to controls: 0 for no effect and ±100 for the full control effect; nearly all actives have a fitted effect of over 40% in size
Target sequence (Q9NUW8 whole entry, looked up): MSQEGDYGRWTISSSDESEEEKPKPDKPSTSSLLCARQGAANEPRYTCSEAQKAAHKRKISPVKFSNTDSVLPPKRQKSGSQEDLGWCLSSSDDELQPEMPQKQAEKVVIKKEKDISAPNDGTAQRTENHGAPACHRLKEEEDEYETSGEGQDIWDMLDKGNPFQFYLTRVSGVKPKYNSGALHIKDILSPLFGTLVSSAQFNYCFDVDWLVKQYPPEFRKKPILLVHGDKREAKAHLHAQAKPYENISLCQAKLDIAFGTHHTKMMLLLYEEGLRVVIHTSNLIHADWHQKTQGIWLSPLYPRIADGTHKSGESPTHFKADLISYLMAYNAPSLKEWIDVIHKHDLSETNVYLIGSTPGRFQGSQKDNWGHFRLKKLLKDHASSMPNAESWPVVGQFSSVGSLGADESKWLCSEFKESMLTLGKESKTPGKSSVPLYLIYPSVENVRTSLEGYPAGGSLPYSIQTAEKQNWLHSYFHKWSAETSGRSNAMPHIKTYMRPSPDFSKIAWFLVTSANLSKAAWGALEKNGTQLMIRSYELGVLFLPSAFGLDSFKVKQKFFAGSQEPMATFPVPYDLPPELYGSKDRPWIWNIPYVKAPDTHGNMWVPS
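AlphaScreen read-out: signal falls as enzyme removes the 3' tyrosine-FITC from a 5'-biotinylated DNA oligo (15 nM, 5 min, RT). Enzyme was E. coli-made recombinant Tdp1 at 1 nM, exposed to compound for 15 min beforehand; beads 10 ug/ml, 10 min.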
TDP1 cell CPT = growth inhibition of DT40 Tdp1-/-;hTDP1 cells with camptothecin (screen for TDP1 inhibitors) | chicken DT40 Tdp1-/-;hTDP1 cells + 20 nM CPT, ATP luminescence, 48 h | Potency, µM (top dose mostly 46.2 µM), for inactives: top-dose activity change, negative = growth inhibition, hits mostly inhibitors | 420,000 compounds, 12% hits | AID 686979; also: potency is read from the fitted curve at half-maximal effect; % is scaled to controls: 0 for no effect and ±100 for the full control effect; nearly all actives have a fitted effect of over 55% in size
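Chicken DT40 Tdp1-/- cells complemented with human TDP1, 400 cells/well, exposed to compounds plus 20 nM camptothecin for at least 48 h at 37 C; viability read as ATP content by CellTiter-Glo luminescence.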
HepG2 viability = HepG2 cytotoxicity, counter-screen for TGF-b inhibitors; HepG2 CAGA-GFP viability, ATP luminescence, 18 h; Potency, µM (highest dose often 46.1 µM), inactives show top-dose activity change, negative = cytotoxicity, most hits filed as cytotoxic; 410,000 compounds, 0.76% hits; AID 588856; also: potency is read from the fitted curve at half-maximal effect
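CellTiter-Glo luminescence gave cytotoxicity after 18 hours at 37 degrees C. The cells were HepG2 CAGA-GFP in 1% FBS DMEM, stimulated with 500 pg/mL TGF-beta after compound addition. %Activity was normalised to no-cell wells (complete cell-killing) and DMSO (no toxicity), and curves were fitted and classified.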
TGFb inhibitor = TGF-b pathway inhibition | HepG2 CAGA-GFP TGF-b/SMAD3 reporter, GFP fluorescence, 18 h; TGF-beta stimulated, 500 pg/mL final | Potency, µM (doses to about 46.1 µM), for the others: at the highest dose activity, negative = inhibition, hits mostly inhibitors | 410,000 compounds, 1.2% hits; also: potency is read from the fitted curve at half-maximal effect; % is scaled to controls: 0 for no effect and ±100 for the full control effect; nearly all actives have a fitted effect of over 65% in size
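HEPG2 CAGA-GFP reporter cells (1000/well, DMEM with 1% FBS) received compounds, then recombinant TGF-beta at 500 pg/mL final for 18 hours at 37 degrees C. Per-cell GFP summed per well was normalised to unstimulated and stimulated DMSO controls before curve fitting.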
IL1B secr inh = blocks inflammasome-driven IL-1 beta release | THP-1 LPS/ATP IL-1B secretion, AlphaLISA, 16 h; stronger effect = lower value | activity change, % at 57.5 µM | 360,000 compounds, 4.7% hits; in the data active = activity change below about -50%; inconclusive = mostly about -30% to -49%; also: % is scaled to controls: 0 for no effect and ±100 for the full control effect
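Secreted IL-1B measured by AlphaLISA bead assay after 16 h compound exposure of THP-1 cells; compounds (final up to 57.5 uM) added 1 h before LPS (250 ng/mL) and ATP (1.25 mM) stimulation; lower signal means less secretion.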
Numbers without * were called inactive; ? = inconclusive; nt = no result given; [ ] = remark or other dose. Unless noted, calls follow the shape of the dose curve; as a rule, active = well fitted curve in the direction sought with a large enough effect; inconclusive = small, poorly fitted or top-dose-only effect, or another doubt; inactive = no such curve, though single readings can be large; an effect the other way counts as inactive or inconclusive.

SMILES | DT40 TDP1 no CPT | TDP1 block | TDP1 cell CPT | HepG2 viability | TGFb inhibitor | IL1B secr inh
c1ccc(CNc2oc(-c3ccccc3)nc2-c2cccc3ccccc23)cc1 | nt | 4% | nt | nt | nt | nt
CCOc1ccc(S(=O)(=O)NCCC(=O)N2CCN(Cc3ccccc3)CC2)cc1 | ? | 4% | ? | 0% | -3% | 0
COc1ccc(C2c3ccc4ccccc4c3Oc3ncn(CCCN(C)C)c(=N)c32)cc1 (stereo not given) | 4.6µM* | nt | 12µM* | -169% | ? | -95*
Cc1ccc(CNC(=O)CCCN2C(=O)COc3ccc(C)cc32)cc1 | ? | 0% | ? | -10% | -2% | nt
O=C(CCC(=O)N1Cc2ccccc2Oc2ncccc21)Nc1ccc(Cl)cc1 | ? | 0% | ? | -22% | 1% | nt
O=C(CN1CCc2ccccc2C1)Nc1ccc(OC(F)(F)F)cc1 | -22% | nt | 12% | -9% | 6% | -65*
COc1ccc([C@H]2CC(=O)C=C(c3ccccc3Oc3ccccc3)C2)cc1 | ? | -4% | ? | -10% | -4% | -25
Clc1ccccc1-c1nc2nc3ccccc3nc2n1-c1ccc2c(c1)OCO2 | 23µM* | 5% | ? | 7% | -18% | -10
CCN(CC)S(=O)(=O)c1ccc(-c2cn3cc(Cl)ccc3n2)cc1 | 18µM* | nt | ? | 1% | 6% | 2
O=S(=O)(c1ccccc1F)N1CCN(c2nc(-c3cccnc3)nc3ccccc23)CC1 | 21µM* | 3% | ? | -3% | 29% | 4
Cc1cc(C)cc(N2CC(c3nnc(NC(=O)c4ccco4)s3)CC2=O)c1 (stereo not given) | -24% | 6% | -18% | -12% | -33% | nt
CC1=NC(=O)C(N=Nc2ccccc2C(=O)O)N1c1ccccc1 (stereo not given) | 13µM* | 2% | 7.3µM* | -22% | -19% | 36
Cc1cc(C)cc(OCC(=O)Nc2cccc3cccnc23)c1 | nt | 0% | nt | -8% | -1% | nt
CN(CC(=O)NNC(=O)Cc1ccccc1F)S(=O)(=O)c1ccc(Cl)cc1 | -11% | 7% | -11% | -82% | 2% | 0
O=C(c1ccc(-c2ccc(Cl)cc2)o1)N1CCN(S(=O)(=O)c2cccs2)CC1 | ? | 7% | ? | -28% | ? | -18
COCCn1c(=O)[nH]c2cc(C(=O)Nc3ccc(OC)cc3)ccc2c1=O | -16% | 6% | -20% | -9% | 2% | nt
Cc1nn(C)c(C)c1/C=C(/C(=O)C(C)(C)C)n1cncn1 | 23µM* | nt | ? | 5% | -19% | -57*
Cc1[nH]n(-c2ccccc2)c(=O)c1C(c1cccc([N+](=O)[O-])c1)c1c(C)[nH]n(-c2ccccc2)c1=O | 21µM* | 11% | ? | -7% | -21% | -85*
COc1ccc(CN2CCCC(n3cc(C(=O)NC4CCCC4)nn3)C2)c2ccccc12 (stereo not given) | -11% | nt | 2% | nt | nt | nt
COC(=O)C1=CN(Cc2ccc(C)cc2)C=C(C(=O)OC)C1c1cc(OC)c(OC)c(OC)c1 | ? | nt | 16µM* | -21% | 4% | -11
Cc1cc2oc(=O)cc(CN(C)Cc3ccccc3)c2cc1C(C)C | ? | nt | ? | 6% | -14% | -12

Source: PubChem BioAssay
